From the supplement of paper PMC6607015
Counter-ions that a name gives are not always drawn.

Columns and labels:
Conditions in all cases: compound concentration in added solution (µM; 5 µl added to 20 µl cells): 10; 18 h
A431 [1] = assay: LBPA endosome anti-LBPA integrated intensity (sum per cell), Z-score; higher = more LBPA staining
How it was run: (§1)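 Reported values are Z-scores from AcuityXpress normalisation of per-cell integrated LBPA or filipin staining. HeLa MZ or A431 cells (3,500/well in 20 µl) were seeded onto 5 µl of 10 µM compound solution in duplicate 384-well plates, incubated 18 h, fixed in 4% PFA, stained and imaged at 20×. MetaXpress segmentation measured the intensity over the whole cell or within LBPA endosomes.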

HeLa MZ [2] = assay: as above
How it was run: as §1

A431 [3] = assay: whole-cell filipin (free cholesterol) integrated intensity, Z-score; higher = more cholesterol staining
How it was run: as §1

HeLa MZ [4] = assay: as above
How it was run: as §1

A431 [5] = assay: filipin (cholesterol) integrated intensity within LBPA endosomes, Z-score; higher = more cholesterol in LBPA endosomes
How it was run: as §1

HeLa MZ [6] = assay: as above
How it was run: as §1

SMILES	LBPA endosome anti-LBPA integrated intensity (z-score) (A431 [1])	LBPA endosome anti-LBPA integrated intensity (z-score) (HeLa MZ [2])	whole-cell filipin (z-score) (A431 [3])	whole-cell filipin (z-score) (HeLa MZ [4])	filipin (z-score) (A431 [5])	filipin (z-score) (HeLa MZ [6])
CCC(NC(C)C)C(O)c1ccc(O)c(O)c1 (stereo not given) [Isoetharine mesylate salt]	-0.174	0.0426	0.269	-0.32	-0.45	-0.32
NCC[C@H](O)C(=O)N[C@@H]1C[C@H](N)[C@@H](O[C@H]2O[C@H](CN)[C@@H](O)[C@H](O)[C@H]2O)[C@H](O)[C@H]1O[C@H]1O[C@H](CO)[C@@H](O)[C@H](N)[C@H]1O [Amikacin hydrate]	-0.71	-0.821	-1.06	-0.44	-0.672	-0.666
COc1ccccc1N1CCN(CCCNc2cc(=O)n(C)c(=O)n2C)CC1 [Urapidil hydrochloride]	-0.297	0.724	-0.315	0.116	-0.29	-0.0207
Cc1cnc(C(=O)NCCc2ccc(S(=O)(=O)NC(=O)NC3CCCCC3)cc2)cn1 [Glipizide]	-0.539	0.251	-1.07	-1.32	-0.587	-0.757
CCCCC1C(=O)N(c2ccccc2)N(c2ccc(O)cc2)C1=O (stereo not given) [Oxyphenbutazone]	-0.518	-0.9	0.131	0.127	-0.41	-0.527
NC[C@@H]1O[C@H](O[C@H]2[C@@H](O)[C@H](O[C@@H]3[C@@H](O)[C@H](N)C[C@H](N)[C@H]3O[C@H]3O[C@H](CO)[C@@H](O)[C@H](O)[C@H]3N)O[C@@H]2CO)[C@H](N)[C@@H](O)[C@@H]1O [Paromomycin sulfate]	-0.396	-0.465	-0.35	-0.208	-0.425	-0.447
CC(N/C(=N\C#N)Nc1ccncc1)C(C)(C)C (stereo not given) [Pinacidil]	-0.477	-0.897	-0.717	-0.503	-0.45	-0.559
COc1ccccc1Oc1c(NS(=O)(=O)c2ccc(C(C)(C)C)cc2)nc(-c2ncccn2)nc1OCCO [Bosentan]	-0.54	-0.445	-0.199	0.0121	-0.493	-0.438
Clc1ccc2c(c1)C(N1CCNCC1)=Nc1ccccc1O2 [Amoxapine]	3.32	0.828	0.789	-0.797	2.56	1.55
CC(C)(C(=O)c1cccnc1)c1cccnc1 [Metyrapone]	-0.435	-0.575	-0.128	-0.599	-0.359	-0.375
O=C(O)CCC(=O)c1ccc(-c2ccccc2)cc1 [Fenbufen]	-0.493	0.243	-0.496	-0.311	-0.512	-0.583
CCCc1cc(C(N)=S)ccn1 [Prothionamide]	-0.257	0.224	0.0431	-0.0396	-0.301	-0.377
CCC1NC(=O)c2cc(S(N)(=O)=O)c(Cl)cc2N1 (stereo not given) [Quinethazone]	-0.328	-1.04	0.366	0.147	-0.404	-0.386
NC(N)=Nc1nc(CSCC/C(N)=N/S(N)(=O)=O)cs1 [Famotidine]	-0.5	-0.604	-0.838	-0.898	-0.447	-0.623
Cc1onc(-c2ccccc2)c1C(=O)N[C@@H]1C(=O)N2[C@@H]1SC(C)(C)[C@@H]2C(=O)O [Oxacillin sodium]	-0.391	0.32	-0.277	-0.0335	-0.382	-0.445
CCCCOc1cc(C(=O)NCCN(CC)CC)c2ccccc2n1 [Dibucaine]	2.05	2.71	2.14	1.5	2.29	2.2
C#C[C@]1(O)CC[C@H]2[C@@H]3CCC4=C(CCC(=O)C4)[C@H]3CC[C@@]21C [Norethynodrel]	-0.487	-0.658	-0.784	-0.871	-0.48	-0.512
COc1cc(NS(=O)(=O)c2ccc(N)cc2)ncn1 [Sulfamonomethoxine]	-0.448	0.107	-0.452	0.0403	-0.378	-0.344
Clc1ccc(Cn2c(CN3CCCC3)nc3ccccc32)cc1 [Clemizole hydrochloride]	0.145	0.955	0.228	-0.285	0.0324	-0.147
CCn1cc(C(=O)O)c(=O)c2cc(F)c(N3CCN(C)CC3)cc21 [Pefloxacine]	-0.525	-0.713	-0.866	-1.02	-0.571	-0.621
CCCCC[C@H](O)/C=C/[C@@H]1[C@@H](C/C=C\CCCC(=O)O)[C@@H](O)C[C@H]1O [Dinoprost trometamol]	-0.294	-0.303	-0.632	-0.582	-0.462	-0.236
CCC(C)(CN(C)C)OC(=O)c1ccccc1 (stereo not given) [Amyleine hydrochloride]	-0.517	0.00392	-0.884	-0.337	-0.528	-0.471
Nc1ccc(O)c(C(=O)O)c1 [Mesalamine]	-0.0986	0.304	0.385	0.263	-0.341	-0.247
CNC[C@H](O)[C@@H](O)[C@H](O)[C@H](O)CO [Meglumine]	-0.671	-1.5	-0.386	-0.451	-0.555	-0.582
COc1cc(NS(=O)(=O)c2ccc(N)cc2)nc(OC)n1 [Sulfadimethoxine]	-0.522	-0.857	-0.62	0.132	-0.482	-0.404
